Inconclusive results are not listed. The source made the active and inactive calls. Unless noted, calls come from the whole dose curve; as a rule, active = well fitted curve in the direction sought with a large enough effect in the repeat runs; inconclusive = weak or mixed curves; inactive = no such curve, though single readings can be large; an effect the other way counts as inactive or inconclusive.
How the values were obtained:
[1] = qHTS assay to identify small molecule agonists of the estrogen receptor alpha (ER-alpha) signaling pathway in the presence of an antagonist - cell viability counter screen (AID 1259386);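 note: series mostly up to about 92 µM; cells exposed to compounds for 22 h at 37 °C before the viability read; nearly all actives have a fitted effect of over 30% in size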
Outline: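 Cells are starved of estrogens for 5 days in charcoal-stripped serum, seeded for 24hr and co-treated with ICI-182,780 (10.0nM final) and test compounds. After 22hr at 37C, viability is read as CellTiter-Fluor fluorescence.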

[2] = biological target: Progesterone receptor (Homo sapiens) (UniProt P06401); experiment: qHTS assay to identify small molecule agonists of the progesterone receptor (PR) signaling pathway (AID 1346784; calls by dose curve; note: nearly all actives have a fitted effect of over 30% in size)
Outline: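 Seed PR-UAS-bla HEK 293T cells (2% charcoal-stripped FBS), incubate 6 hr at 37C; add compounds in DMSO, 16 hr at 37C; add LiveBLAzer B/G substrate, 2 hr RT; read fluorescence intensity.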

[3] = biological target: Progesterone receptor (Homo sapiens) (UniProt P06401); experiment: qHTS assay to identify small molecule antagonists of the progesterone receptor (PR) signaling pathway (AID 1346795; active = well fitted inhibition curve with a large enough effect in the signal ratio in the repeat runs, not every such curve was filed as active; the % refers to the signal ratio)
Outline: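 Screening used a GripTite HEK293T line with PR-responsive UAS-beta-lactamase. Cells were challenged with compound in the presence of 1 nM R5020 final for 16 hr at 37C; B/G FRET substrate, 2 hr room temperature, fluorescence.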

[4] = qHTS assay to identify small molecule antagonists of the progesterone receptor (PR) signaling pathway - cell viability counter screen (AID 1346798); note: series mostly up to about 92 µM; nearly all actives have a fitted effect of over 50% in size
Outline: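 Measures cytotoxicity in parallel with the PR antagonist reporter read: HEK293T PR-UAS-bla cells get compound and R5020 for 16 hr, and remaining viable cells are quantified by CellTiter-Glo luminescence.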

[5] = qHTS assay to identify small molecule agonists of the progesterone receptor (PR) signaling pathway - cell viability counter screen (AID 1346799; calls by dose curve; note: nearly all actives have a fitted effect of over 45% in size)
Outline: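 Using the same plates as the PR reporter screen, HEK293T PR-UAS-bla cells received compounds for 16 hr at 37C and were then lysed with CellTiter-Glo; luminescence was read 30 min later at room temperature.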

[6] = qHTS assay to identify small molecule antagonists of the TGF-beta/Smad signaling pathway - cell viability counter screen (AID 1346824); note: nearly all actives have a fitted effect of over 50% in size
Outline: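 SBE-bla HEK 293T cells were plated overnight at 37 C, then given compounds in DMSO plus TGF-beta1 (added as 0.25 ng/mL solution) for 5 hr. After the bla read, CellTiter-Glo was added to the same wells and luminescence read after 30 min at room temperature.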

[7] = qHTS assay to identify small molecule agonists of the TGF-beta/Smad signaling pathway - cell viability counter screen (AID 1346829); note: top concentration of the series differs between compounds; nearly all actives have a fitted effect of over 45% in size
Outline: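 Compound-treated SBE-bla HEK 293T cells (5 hr, 37 C) were assessed for viability with CellTiter-Glo in parallel with the reporter read.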

[8] = qHTS assay to identify small molecule agonists of the TGF-beta/Smad signaling pathway (AID 1346859; active = well fitted activation curve with a large enough effect in the signal ratio in the repeat runs, not every such curve was filed as active; the % refers to the signal ratio; note: series mostly up to about 77 µM)
Outline: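 Beta-lactamase reporter activity downstream of Smad binding elements was measured in stably transfected HEK 293T cells; compounds were incubated for 5 hr, substrate for 2 hr at room temperature.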

[9] = biological target: Thyrotropin-releasing hormone receptor (Homo sapiens) (UniProt P34981); experiment: qHTS assay to identify small molecule antagonists of the thyrotropin-releasing hormone receptor (TRHR) signaling pathway (AID 1346877; active = well fitted inhibition curve with a large enough effect in the repeat runs, not every such curve was filed as active; note: series mostly up to about 51 µM)
Outline: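 Cells (TRHR-HEK293) are plated and kept 18 h at 37 °C/5% CO2. A calcium-sensitive dye is added for 2 h, compound follows for 5 min at room temperature, and TRH is then given at 1 nM final.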

[10] = biological target: Thyrotropin-releasing hormone receptor (Homo sapiens) (UniProt P34981); experiment: qHTS assay to identify small molecule agonists of the thyrotropin-releasing hormone receptor (TRHR) signaling pathway (AID 1346891; calls by dose curve;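 note: HEK293 cells expressing TRHR with calcium dye readout; series mostly up to about 58 µM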)
Outline: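 Overnight-plated (18 h, 37 °C, 5% CO2) TRHR-Hek293 cells; 2 h calcium dye at 37 °C; compound in DMSO; 3-min kinetic fluorescence read.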

[11] = Human pregnane X receptor (PXR) small molecule agonists, qHTS cell viability counter screen (AID 1346977); note: nearly all actives have a fitted effect of over 50% in size
Outline: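 After a 5hr pre-incubation, PXR-Luc HepG2 cells received compounds plus positive control in DMSO and were kept 24hr at 37C. Cell viability was quantified by fluorescence from CellTiter-Fluor added for the final hour.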

[12] = Caspase-3/7 induction in HepG2 cells by small molecules, qHTS assay (AID 1346978); note: nearly all actives have a fitted effect of over 15% in size
Outline: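 Wild-type HepG2 cells (2,000/well) were settled 5 h at 37 C, 5% CO2, then exposed to compounds in DMSO for 17 h. Caspase-3/7 activity was read by luminescence 30 min after adding Caspase-Glo 3/7 reagent at room temperature.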

[13] = Caspase-3/7 induction in CHO-K1 cells by small molecules, qHTS cell viability counter screen (AID 1346979); note: nearly all actives have a fitted effect of over 35% in size
Outline: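 Multiplexed with Caspase-Glo 3/7 in CHO-K1 cells, this counter screen added CellTiter-Fluor after 16hr of compound exposure and recorded fluorescence 1hr later.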

[14] = Caspase-3/7 induction in CHO-K1 cells by small molecules, qHTS assay (AID 1346980); note: nearly all actives have a fitted effect of over 15% in size
Outline: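 Wild-type cells were seeded at 1,500 per well and settled 5 hr at 37 C, 5% CO2, then exposed to DMSO-dissolved compounds for 17 hr. Caspase-Glo 3/7 reagent was added, and luminescence was read after 30min at room temperature.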

[15] = Caspase-3/7 induction in HepG2 cells by small molecules, qHTS cell viability counter screen (AID 1346981); note: series mostly up to about 92 µM; nearly all actives have a fitted effect of over 30% in size
Outline: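 Steps: seed 2,000 HepG2 cells per well; incubate 5 hr at 37 C; pin-add compounds in DMSO; incubate 16 hr; add CellTiter-Fluor; after 1 hr at 37 C and 5% CO2, read fluorescence.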

[16] = biological target: Nuclear receptor subfamily 1 group I member 2 (Homo sapiens) (UniProt O75469); experiment: Human pregnane X receptor (PXR) small molecule agonists, qHTS assay (AID 1346982); note: nearly all actives have a fitted effect of over 35% in size
Outline: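 Agonist mode qHTS: PXR-Luc HepG2 cells plated 5 hr before DMSO-dissolved compounds were pinned in, cultured 24 hr at 37 C, 5% CO2; ONE-Glo luminescence readout.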

[17] = biological target: Cytochrome P450 2D6 (Homo sapiens) (UniProt P10635); experiment: Cytochrome P450 Family 2 Subfamily D Member 6 (CYP2D6) small molecule antagonists: luciferase reporter qHTS assay (AID 1671196); note: nearly all actives have a fitted effect of over 50% in size; note: potency is the fitted concentration of half-maximal effect; for activity change, negative = inhibition: series mostly up to about 120 µM
Outline: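 P450-Glo format: CYP2D6 converts a proluciferin substrate to luciferin in an NADPH-driven reaction lasting 1 h at room temperature. Light output, proportional to CYP2D6 activity, reflects interference by test chemicals.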

[18] = biological target: Nuclear receptor subfamily 1 group I member 2 (Rattus norvegicus) (UniProt Q9R1A7); experiment: Rat pregnane X receptor (rPXR) activation by small molecules, qHTS assay (AID 1346983); settings: rPXR luciferase reporter cells, One-Glo luminescence, 24 h; max activation: hits give high values; note: nearly all actives have a fitted effect of over 20% in size
Outline: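 Cell-based rPXR luciferase reporter assay, 2,000 cells per well, rested 5hr at 37 C before compound addition in DMSO, then 24 hr at 37 C. One-Glo reagent was added and luminescence read after 30 min at room temperature.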

[19] = biological target: Nuclear receptor subfamily 1 group I member 2 (Homo sapiens) (UniProt O75469); experiment: CYP3A4 induction through human pregnane X receptor (PXR) by small molecules, qHTS assay (AID 1346984); note: nearly all actives have a fitted effect of over 40% in size
Outline: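 Steps: seed DPX-2 cells, 5 hr at 37C; pin-transfer compounds; 24 hr at 37C; add Luciferin-IPA (3uM final), 3 hr at 37C; add One-Glo, 30 min RT; read luminescence.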

[20] = biological target: Nuclear receptor subfamily 1 group I member 2 (Homo sapiens) (UniProt O75469); experiment: Human pregnane X receptor (PXR) activation by small molecules, qHTS assay (AID 1346985); note: nearly all actives have a fitted effect of over 40% in size
Outline: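 DPX-2 cells (HepG2 co-transfected with a PXR response element and a CYP3A4-promoter luciferase construct) were seeded at 2,000 per well, rested 5 hr at 37C, then exposed to DMSO-dissolved compounds for 24 hr. Activation was read as luciferase luminescence.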
% is set by controls: 0 for no effect and ±100 for the full control effect.

Chain of Nuclear receptor subfamily 1 group I member 2 (Homo sapiens) (O75469 whole entry, looked up): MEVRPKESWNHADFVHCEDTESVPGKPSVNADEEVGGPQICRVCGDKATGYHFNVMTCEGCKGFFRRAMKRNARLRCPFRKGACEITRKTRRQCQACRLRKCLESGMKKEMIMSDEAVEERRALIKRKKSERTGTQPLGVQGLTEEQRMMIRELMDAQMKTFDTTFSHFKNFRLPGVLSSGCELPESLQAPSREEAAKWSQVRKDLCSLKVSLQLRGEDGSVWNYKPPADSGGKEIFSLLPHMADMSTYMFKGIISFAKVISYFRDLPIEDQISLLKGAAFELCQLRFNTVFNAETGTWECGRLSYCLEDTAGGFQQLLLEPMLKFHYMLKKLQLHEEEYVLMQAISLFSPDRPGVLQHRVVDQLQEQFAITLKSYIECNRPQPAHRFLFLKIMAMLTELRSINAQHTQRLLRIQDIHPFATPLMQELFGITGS
Chain of Progesterone receptor (Homo sapiens) (P06401 whole entry, looked up): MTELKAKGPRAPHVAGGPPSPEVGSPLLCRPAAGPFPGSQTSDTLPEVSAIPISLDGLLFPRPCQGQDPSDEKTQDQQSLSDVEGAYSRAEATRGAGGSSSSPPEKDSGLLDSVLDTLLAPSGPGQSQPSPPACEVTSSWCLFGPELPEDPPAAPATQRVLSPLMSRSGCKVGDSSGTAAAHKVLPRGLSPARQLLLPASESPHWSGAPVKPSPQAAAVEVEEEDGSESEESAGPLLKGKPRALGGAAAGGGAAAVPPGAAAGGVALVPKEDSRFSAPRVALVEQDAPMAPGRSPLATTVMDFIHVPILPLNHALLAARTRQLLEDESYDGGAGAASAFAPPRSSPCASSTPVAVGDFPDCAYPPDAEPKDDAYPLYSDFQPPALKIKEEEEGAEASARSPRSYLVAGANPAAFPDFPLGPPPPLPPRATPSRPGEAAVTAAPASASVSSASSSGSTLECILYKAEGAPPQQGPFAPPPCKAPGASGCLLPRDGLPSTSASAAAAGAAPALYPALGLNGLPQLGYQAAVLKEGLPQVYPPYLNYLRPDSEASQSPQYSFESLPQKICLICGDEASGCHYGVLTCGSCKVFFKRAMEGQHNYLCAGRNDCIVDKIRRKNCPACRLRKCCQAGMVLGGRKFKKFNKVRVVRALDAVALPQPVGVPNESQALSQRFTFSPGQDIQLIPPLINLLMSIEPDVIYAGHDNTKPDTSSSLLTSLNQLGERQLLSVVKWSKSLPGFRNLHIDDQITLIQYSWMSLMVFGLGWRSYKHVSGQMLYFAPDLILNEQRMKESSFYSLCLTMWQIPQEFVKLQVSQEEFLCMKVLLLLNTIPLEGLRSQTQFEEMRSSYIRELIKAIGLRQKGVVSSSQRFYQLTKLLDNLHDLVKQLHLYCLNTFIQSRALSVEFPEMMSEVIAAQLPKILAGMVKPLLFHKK
Chain of Thyrotropin-releasing hormone receptor (Homo sapiens) (P34981 whole entry, looked up): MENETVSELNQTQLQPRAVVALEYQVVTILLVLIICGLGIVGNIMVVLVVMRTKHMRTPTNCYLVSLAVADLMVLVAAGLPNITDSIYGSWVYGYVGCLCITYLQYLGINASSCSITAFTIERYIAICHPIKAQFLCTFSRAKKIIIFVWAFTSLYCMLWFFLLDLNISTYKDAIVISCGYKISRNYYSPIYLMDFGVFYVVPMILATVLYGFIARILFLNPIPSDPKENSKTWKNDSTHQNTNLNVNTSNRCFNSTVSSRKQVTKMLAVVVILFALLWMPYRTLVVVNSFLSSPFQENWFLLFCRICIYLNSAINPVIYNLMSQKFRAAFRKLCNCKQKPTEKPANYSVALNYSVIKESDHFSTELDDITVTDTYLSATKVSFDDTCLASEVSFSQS
Chain of Cytochrome P450 2D6 (Homo sapiens) (P10635 whole entry, looked up): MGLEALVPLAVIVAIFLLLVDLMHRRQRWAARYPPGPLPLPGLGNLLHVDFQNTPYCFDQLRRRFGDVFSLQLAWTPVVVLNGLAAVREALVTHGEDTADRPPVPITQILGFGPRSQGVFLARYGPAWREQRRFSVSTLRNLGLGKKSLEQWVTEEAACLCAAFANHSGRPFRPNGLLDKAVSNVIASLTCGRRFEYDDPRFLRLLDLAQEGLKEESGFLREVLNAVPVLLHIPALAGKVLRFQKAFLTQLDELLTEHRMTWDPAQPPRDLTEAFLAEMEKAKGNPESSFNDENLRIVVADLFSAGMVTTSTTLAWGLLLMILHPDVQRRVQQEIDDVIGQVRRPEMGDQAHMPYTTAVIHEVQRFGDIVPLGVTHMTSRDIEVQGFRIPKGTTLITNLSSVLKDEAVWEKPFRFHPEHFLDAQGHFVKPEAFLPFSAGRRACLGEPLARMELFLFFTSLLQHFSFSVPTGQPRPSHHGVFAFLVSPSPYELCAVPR
Chain of Nuclear receptor subfamily 1 group I member 2 (Rattus norvegicus) (Q9R1A7 whole entry, looked up): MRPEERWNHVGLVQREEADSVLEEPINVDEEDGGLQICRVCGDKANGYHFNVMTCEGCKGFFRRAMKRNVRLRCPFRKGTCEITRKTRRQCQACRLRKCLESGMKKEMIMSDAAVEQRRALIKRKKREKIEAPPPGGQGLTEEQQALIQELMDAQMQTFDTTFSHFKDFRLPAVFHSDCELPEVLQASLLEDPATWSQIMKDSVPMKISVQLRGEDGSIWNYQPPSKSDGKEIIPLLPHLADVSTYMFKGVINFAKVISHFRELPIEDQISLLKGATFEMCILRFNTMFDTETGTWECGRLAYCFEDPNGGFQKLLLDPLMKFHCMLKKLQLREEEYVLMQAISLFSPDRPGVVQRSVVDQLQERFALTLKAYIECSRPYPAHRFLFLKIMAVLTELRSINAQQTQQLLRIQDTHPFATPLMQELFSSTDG

CC(N)CN (configuration not stated)
inactive: Potency [1] | Potency [2] | Potency [3] | Potency [4] | Potency [5] | outcome [6] | outcome [7] | outcome [8] | outcome [9] | Potency [10] | Potency [11] | Potency [12] | Potency [13] | outcome [14] | Potency [15] | Potency [16]

OC(CCCN1CCCCC1)(c1ccccc1)c1ccccc1
inactive: Potency [1] | Potency [2] | Potency [3] | Potency [4] | Potency [5] | outcome [6] | outcome [7] | outcome [8] | outcome [9] | Potency [10] | Potency [12] | Potency [13] | outcome [14] | Potency [15] | Potency [16]
active: Potency [17] 110 nM

C1COCO1
inactive: Potency [1] | Potency [2] | Potency [3] | Potency [4] | Potency [5] | outcome [6] | outcome [7] | outcome [8] | outcome [9] | Potency [10] | Potency [11] | Potency [12] | Potency [13] | outcome [14] | Potency [16] | Potency [17]

CC1CN(c2cc3c(cc2F)c(=O)c(C(=O)O)cn3-c2ccc(F)cc2F)CCN1 (configuration not stated)
inactive: activity change, negative = cytotoxicity [1] -5.19% [at 8.39 µM] | activation [2] -0.275% [at 8.39 µM] | activity change, negative = inhibition [3] 4.51% [at 8.39 µM] | activity change, negative = cytotoxicity [4] 0.324% [at 8.39 µM] | activity change, negative = cytotoxicity [5] -0.292% [at 8.39 µM] | viability change, negative = cytotoxic [6] -5.24% [at 6.97 µM] | activity change, negative = cytotoxicity [7] 5.65% [at 6.97 µM] | activation [8] -2.82% [at 6.97 µM] | activity, negative = inhibition [9] 2.02% [at 4.65 µM] | activation [10] 0% [at 5.23 µM] | activity change, negative = cytotoxicity [11] -4.03% [at 8.39 µM] | caspase activation [12] -0.856% [at 8.39 µM] | activity change, negative = cytotoxicity [13] -1.36% [at 8.39 µM] | caspase-3/7 activation [14] -0.241% [at 8.39 µM] | activity change, negative = cytotoxicity [15] -2.3% [at 8.39 µM] | activity change, negative = inhibition [17] -0.211% [at 10.5 µM]

CCCCC(CC)CNCC(CC)CCCC (configuration not stated)
inactive: Potency [1] | Potency [2] | Potency [3] | Potency [4] | Potency [5] | outcome [6] | outcome [7] | outcome [8] | outcome [9] | Potency [10] | Potency [11] | Potency [12] | Potency [13] | outcome [14] | Potency [16]
active: Potency [17] 199 nM

CN1CCN(c2c(F)cc3c(=O)c(C(=O)O)cn4c3c2OCN4C)CC1
inactive: activity change, negative = cytotoxicity [1] 0.0729% [at 19 µM] | activation [2] 1.06% [at 19 µM] | activity change, negative = inhibition [3] 0.0233% [at 18.9 µM] | activity change, negative = cytotoxicity [4] 10.3% [at 18.9 µM] | activity change, negative = cytotoxicity [5] 0.954% [at 19 µM] | viability change, negative = cytotoxic [6] 1.7% [at 15.8 µM] | activity change, negative = cytotoxicity [7] -7.56% [at 15.8 µM] | activation [8] -0.914% [at 15.8 µM] | activity, negative = inhibition [9] 2.89% [at 10.5 µM] | activation [10] 0.19% [at 11.8 µM] | activity change, negative = cytotoxicity [11] 4.15% [at 19 µM] | caspase activation [12] 0.165% [at 19 µM] | activity change, negative = cytotoxicity [13] 3.06% [at 19 µM] | activity change, negative = cytotoxicity [15] 8.88% [at 19 µM] | activation [16] -8.38% [at 19 µM] | max activation [18] -1.24% | Potency [19] | Potency [20] | activity change, negative = inhibition [17] -1.32% [at 23.6 µM]

O=C(O)Cc1ccc(-c2ccccc2)cc1
inactive: Potency [1] | Potency [2] | Potency [3] | Potency [4] | Potency [5] | outcome [6] | outcome [7] | outcome [8] | outcome [9] | Potency [11] | Potency [12] | Potency [13] | Potency [15] | Potency [16] | max activation [18] -2.71% | Potency [19] | Potency [20] | Potency [17]
